# In the supplement of paper PMC10849652:
# Targets with a hit are over-represented here; the source holds about 8,800 in all. About 0.5% of all pairs of compound and target were hits. Unmarked numbers belong to inactive results.
# Experiments:
# Experiment in all cases: log2 fold change, soluble protein after heating vs DMSO (PISA); higher = thermal stabilisation; K562 lysate, 10 uM; active = over 0.2 and 3.5 SD of the protein, either way, in both replicates (recomputed)
# [1] = compound: C1=CC=C(C=C1)C2=NC(=C(N2)C3=CC=NC=C3)C4=CC(=C(C=C4)Cl)O
# Summary of the method: (§1)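 Soluble protein was defined as the supernatant remaining after 21,000xg for 90 min, following pooling of heated aliquots and adjustment to 0.5% NP-40 at 4°C. Before that, crude K562 extract at 1 mg/mL protein in PBS pH 7.4 with 1 mM MgCl2 was treated with 10 μM compound for 30 min and heated for 3 min across 48°C-58°C. Quantification used TMTpro 16plex LC-MS/MS with channel sums equalised, and values are log-two fold changes in thermal stability relative to solvent controls from duplicates.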
# IRAK-1-4 Inhibitor I = compound: C1COCCN1CCN2C3=CC=CC=C3N=C2NC(=O)C4=CC(=CC=C4)[N+](=O)[O-] [IRAK-1-4 Inhibitor I]
# Summary of the method: as §1
# ralimetinib = compound: CC(C)(C)Cn1c(N)nc2ccc(-c3[nH]c(C(C)(C)C)nc3-c3ccc(F)cc3)nc21 [ralimetinib]
# Summary of the method: as §1
# [2] = compound: CC(C)(O)CC(=O)NCCn1ccc2ncnc(Nc3ccc(Oc4cccc(C(F)(F)F)c4)c(Cl)c3)c21
# Summary of the method: as §1
# [3] = compound: CC1=C(C2=C(C=C1)C(=O)C3=CC=CC=C3N2CCCN)C
# Summary of the method: as §1
# [4] = compound: CC1=C(C=C(C=C1)NC(=O)C2=CC(=CC=C2)N(C)C)NC(=O)C3=CC=C(C=C3)O
# Summary of the method: as §1
# [5] = compound: C1=CC2=NC=CN=C2C=C1/C=C/3\C(=O)NC(=O)S3
# Summary of the method: as §1
# [6] = compound: C1CCN(C1)C(=O)NC2=CC=CC(=C2)NC3=NC=C(C(=N3)NCCC4=CN=CN4)Br
# Summary of the method: as §1
# [7] = compound: C1CN(CCC1(CC2=CC=C(C=C2)Cl)N)C3=NC=NC4=C3C=CN4
# Summary of the method: as §1
# ibrutinib = compound: C=CC(=O)N1CCC[C@@H](n2nc(-c3ccc(Oc4ccccc4)cc3)c3c(N)ncnc32)C1 [ibrutinib]
# Summary of the method: as §1
# [8] = compound: CC1=C(C=C(C=C1)NC(=O)C2=CC(=CC=C2)C(C)(C)C#N)NC3=CC4=C(C=C3)N=CN(C4=O)C
# Summary of the method: as §1
# erlotinib = compound: C#Cc1cccc(Nc2ncnc3cc(OCCOC)c(OCCOC)cc23)c1 [erlotinib]
# Summary of the method: as §1
# [9] = compound: C1=CC(=CC=C1C2=NC3=C(N2)C=C(C=C3)C(=O)N)OC4=CC=C(C=C4)Cl
# Summary of the method: as §1
# [10] = compound: CC(=O)c1cnc2ccc(-c3cc(Cl)c(O)c(Cl)c3)nc2c1N[C@H]1CC[C@H](CN(C)C)CC1
# Summary of the method: as §1
# [11] = compound: CC(C)C1=C2N=C(C=C(N2N=C1)NCC3=CC=CC=C3)NCCCCCCN
# Summary of the method: as §1
# [12] = compound: CC1=C(C(CC(=O)N1)C2=CC=C(C=C2)C(F)(F)F)C(=O)NC3=C(C=C4C(=C3)C=NN4)F
# Summary of the method: as §1
# [13] = compound: CC1=CC=C(C=C1)SC2=C3C=C(SC3=CN=C2)C(=O)N
# Summary of the method: as §1
# [14] = compound: C/C(=N\NC(=O)C1=CC(=CC=C1)S(=O)(=O)N2CCOCC2)/C3=C(C=CC(=C3)Cl)O
# Summary of the method: as §1
# [15] = compound: C1=CC2=C(C=CC(=C2)/C=C\3/C(=O)NC(=NCC4=CC=CS4)S3)N=C1
# Summary of the method: as §1
# [16] = compound: C1=CC=C2C(=C1)C3=NNC4=CC=CC(=C43)C2=O
# Summary of the method: as §1
# Chain of UniProt P30622 (P30622 whole entry, looked up): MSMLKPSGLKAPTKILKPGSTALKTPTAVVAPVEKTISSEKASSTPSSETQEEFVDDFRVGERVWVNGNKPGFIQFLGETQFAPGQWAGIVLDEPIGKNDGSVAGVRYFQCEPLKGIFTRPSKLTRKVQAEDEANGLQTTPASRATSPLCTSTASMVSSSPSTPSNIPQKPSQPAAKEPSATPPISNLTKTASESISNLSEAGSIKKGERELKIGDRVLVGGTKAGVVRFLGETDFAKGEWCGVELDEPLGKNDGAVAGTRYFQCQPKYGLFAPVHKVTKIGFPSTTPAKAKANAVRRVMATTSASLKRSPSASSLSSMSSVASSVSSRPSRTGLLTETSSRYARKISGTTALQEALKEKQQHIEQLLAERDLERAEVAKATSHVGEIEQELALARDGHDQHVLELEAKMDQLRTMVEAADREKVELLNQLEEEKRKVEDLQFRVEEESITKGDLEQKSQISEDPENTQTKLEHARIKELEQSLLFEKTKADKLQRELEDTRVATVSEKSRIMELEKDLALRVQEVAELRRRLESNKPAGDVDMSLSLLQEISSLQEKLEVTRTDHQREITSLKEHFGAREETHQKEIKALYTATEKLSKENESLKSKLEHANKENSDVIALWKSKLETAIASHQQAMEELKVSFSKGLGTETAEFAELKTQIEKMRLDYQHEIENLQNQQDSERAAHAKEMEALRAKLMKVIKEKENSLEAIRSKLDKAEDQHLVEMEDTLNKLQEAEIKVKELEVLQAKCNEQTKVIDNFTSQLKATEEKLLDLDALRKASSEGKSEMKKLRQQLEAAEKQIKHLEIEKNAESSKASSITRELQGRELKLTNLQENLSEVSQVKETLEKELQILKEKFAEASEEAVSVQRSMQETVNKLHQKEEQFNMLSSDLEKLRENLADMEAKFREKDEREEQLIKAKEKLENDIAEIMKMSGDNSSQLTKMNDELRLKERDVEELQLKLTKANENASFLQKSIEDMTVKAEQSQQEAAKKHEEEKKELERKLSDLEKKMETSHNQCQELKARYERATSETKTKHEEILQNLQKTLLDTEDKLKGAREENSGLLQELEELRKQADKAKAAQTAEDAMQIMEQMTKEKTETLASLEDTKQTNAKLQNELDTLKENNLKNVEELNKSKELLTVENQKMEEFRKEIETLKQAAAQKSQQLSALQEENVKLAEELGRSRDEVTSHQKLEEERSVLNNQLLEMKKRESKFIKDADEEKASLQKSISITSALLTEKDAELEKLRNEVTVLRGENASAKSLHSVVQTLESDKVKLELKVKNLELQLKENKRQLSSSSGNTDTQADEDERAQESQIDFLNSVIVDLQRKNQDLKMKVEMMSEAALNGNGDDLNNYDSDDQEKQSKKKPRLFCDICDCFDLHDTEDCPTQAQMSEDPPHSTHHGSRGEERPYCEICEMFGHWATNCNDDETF
# Chain of UniProt P51530 (P51530 whole entry, looked up): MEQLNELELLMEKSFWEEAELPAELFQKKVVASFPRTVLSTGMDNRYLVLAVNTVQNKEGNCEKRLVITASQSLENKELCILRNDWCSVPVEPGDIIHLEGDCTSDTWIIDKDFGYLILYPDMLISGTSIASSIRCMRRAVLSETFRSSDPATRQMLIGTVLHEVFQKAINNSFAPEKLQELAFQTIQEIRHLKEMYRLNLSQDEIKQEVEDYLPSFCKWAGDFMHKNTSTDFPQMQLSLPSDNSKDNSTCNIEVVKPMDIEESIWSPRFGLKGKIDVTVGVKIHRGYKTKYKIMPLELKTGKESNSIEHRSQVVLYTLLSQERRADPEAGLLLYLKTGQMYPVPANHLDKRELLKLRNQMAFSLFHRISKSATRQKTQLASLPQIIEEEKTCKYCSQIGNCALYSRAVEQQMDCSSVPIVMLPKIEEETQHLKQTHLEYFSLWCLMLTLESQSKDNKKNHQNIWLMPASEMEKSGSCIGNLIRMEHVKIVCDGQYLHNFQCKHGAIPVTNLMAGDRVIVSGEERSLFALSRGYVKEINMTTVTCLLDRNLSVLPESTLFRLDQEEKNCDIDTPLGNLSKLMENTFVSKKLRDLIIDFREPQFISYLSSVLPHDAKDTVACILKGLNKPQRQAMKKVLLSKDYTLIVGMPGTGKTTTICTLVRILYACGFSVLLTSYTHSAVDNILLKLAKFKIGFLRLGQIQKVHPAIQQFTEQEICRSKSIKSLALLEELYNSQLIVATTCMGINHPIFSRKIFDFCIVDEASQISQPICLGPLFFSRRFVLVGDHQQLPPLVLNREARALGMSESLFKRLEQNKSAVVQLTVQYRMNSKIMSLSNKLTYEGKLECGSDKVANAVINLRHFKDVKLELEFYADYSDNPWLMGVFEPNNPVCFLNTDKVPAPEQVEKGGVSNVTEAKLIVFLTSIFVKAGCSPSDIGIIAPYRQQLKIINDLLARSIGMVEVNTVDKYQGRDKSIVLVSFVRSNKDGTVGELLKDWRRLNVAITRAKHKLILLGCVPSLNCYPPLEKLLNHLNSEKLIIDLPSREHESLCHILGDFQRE
# Chain of UniProt Q9UJA2 (Q9UJA2 whole entry, looked up): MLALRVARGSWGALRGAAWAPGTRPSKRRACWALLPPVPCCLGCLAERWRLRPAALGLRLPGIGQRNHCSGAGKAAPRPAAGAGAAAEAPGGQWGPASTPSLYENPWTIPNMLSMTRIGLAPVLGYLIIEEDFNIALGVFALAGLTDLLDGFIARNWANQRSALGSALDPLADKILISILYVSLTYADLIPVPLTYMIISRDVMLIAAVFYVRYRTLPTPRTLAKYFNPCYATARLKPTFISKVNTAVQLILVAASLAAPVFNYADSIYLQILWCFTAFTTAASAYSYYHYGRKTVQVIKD
# Chain of UniProt Q7Z460 (Q7Z460 whole entry, looked up): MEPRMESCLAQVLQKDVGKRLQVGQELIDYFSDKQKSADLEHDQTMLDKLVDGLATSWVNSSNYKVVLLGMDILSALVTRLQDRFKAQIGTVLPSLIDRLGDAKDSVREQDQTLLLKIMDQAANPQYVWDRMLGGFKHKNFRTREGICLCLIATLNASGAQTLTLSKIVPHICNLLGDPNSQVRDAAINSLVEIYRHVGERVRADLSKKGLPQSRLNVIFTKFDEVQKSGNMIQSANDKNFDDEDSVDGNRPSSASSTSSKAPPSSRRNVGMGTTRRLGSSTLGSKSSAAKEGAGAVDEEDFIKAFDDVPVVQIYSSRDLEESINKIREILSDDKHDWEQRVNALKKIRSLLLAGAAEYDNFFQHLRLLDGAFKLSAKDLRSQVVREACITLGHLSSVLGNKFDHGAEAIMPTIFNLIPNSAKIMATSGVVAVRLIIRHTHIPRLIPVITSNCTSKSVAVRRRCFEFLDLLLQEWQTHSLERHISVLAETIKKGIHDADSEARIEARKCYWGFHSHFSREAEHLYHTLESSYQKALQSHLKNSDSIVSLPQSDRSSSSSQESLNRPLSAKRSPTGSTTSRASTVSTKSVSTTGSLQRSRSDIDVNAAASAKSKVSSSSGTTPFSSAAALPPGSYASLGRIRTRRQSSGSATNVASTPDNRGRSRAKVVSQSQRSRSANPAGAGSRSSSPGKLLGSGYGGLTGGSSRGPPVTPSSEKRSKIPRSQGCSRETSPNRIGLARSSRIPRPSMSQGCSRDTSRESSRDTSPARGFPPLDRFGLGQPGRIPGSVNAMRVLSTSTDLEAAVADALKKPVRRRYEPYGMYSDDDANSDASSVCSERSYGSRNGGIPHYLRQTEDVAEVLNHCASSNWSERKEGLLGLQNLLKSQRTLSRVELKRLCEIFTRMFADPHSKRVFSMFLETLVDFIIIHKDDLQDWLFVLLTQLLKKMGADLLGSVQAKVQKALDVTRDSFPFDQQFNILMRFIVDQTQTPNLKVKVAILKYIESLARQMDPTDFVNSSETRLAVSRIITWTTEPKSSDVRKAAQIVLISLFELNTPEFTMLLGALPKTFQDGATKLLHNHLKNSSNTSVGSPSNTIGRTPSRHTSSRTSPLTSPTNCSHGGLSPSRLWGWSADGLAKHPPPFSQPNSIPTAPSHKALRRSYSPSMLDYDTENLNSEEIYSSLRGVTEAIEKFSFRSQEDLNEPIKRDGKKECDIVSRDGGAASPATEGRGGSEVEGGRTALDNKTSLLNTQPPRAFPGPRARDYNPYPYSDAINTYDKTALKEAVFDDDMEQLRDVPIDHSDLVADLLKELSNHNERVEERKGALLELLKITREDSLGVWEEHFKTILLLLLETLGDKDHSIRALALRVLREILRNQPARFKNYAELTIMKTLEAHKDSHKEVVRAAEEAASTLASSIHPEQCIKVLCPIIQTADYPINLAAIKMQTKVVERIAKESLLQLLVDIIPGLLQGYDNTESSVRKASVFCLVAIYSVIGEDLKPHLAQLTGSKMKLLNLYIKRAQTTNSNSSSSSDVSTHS
# Chain of UniProt P48730 (P48730 whole entry, looked up): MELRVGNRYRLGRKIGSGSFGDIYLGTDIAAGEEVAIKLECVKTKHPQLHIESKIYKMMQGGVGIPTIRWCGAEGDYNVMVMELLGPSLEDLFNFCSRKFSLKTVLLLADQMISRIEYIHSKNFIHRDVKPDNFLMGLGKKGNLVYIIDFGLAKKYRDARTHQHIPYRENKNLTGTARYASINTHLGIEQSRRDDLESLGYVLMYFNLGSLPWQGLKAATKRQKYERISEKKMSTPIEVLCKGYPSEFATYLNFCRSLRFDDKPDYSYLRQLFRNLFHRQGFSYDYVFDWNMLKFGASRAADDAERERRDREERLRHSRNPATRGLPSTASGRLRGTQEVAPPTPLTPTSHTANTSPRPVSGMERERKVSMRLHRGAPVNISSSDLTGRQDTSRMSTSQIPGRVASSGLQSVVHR
# Chain of UniProt Q16527 (Q16527 whole entry, looked up): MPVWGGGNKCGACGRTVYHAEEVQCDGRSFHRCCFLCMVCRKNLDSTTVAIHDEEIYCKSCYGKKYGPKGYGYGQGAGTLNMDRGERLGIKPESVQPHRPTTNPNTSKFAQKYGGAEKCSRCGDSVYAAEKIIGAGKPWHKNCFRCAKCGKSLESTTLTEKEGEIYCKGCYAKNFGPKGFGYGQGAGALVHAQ
Target,log2 fold change [1],log2 fold change (IRAK-1-4 Inhibitor I),log2 fold change (ralimetinib),log2 fold change [2],log2 fold change [3],log2 fold change [4],log2 fold change [5],log2 fold change [6],log2 fold change [7],log2 fold change (ibrutinib),log2 fold change [8],log2 fold change (erlotinib),log2 fold change [9],log2 fold change [10],log2 fold change [11],log2 fold change [12],log2 fold change [13],log2 fold change [14],log2 fold change [15],log2 fold change [16]
CSNK1A1 isoform 3 (UniProt P48729),-0.006,0.088,0.13,0.253,-0.061,0.143,,,,,,,,,,,,,,
CSRP2 (UniProt Q16527),,,,,,,-0.097,0.043,-0.003,0.054,0.271,,,,,,,,,
CRLS1 (UniProt Q9UJA2),0.056,-0.021,0.079,-0.027,,0.058,0.087,,,-0.023,0.066,0.074,-0.085,-0.008,-0.102,-0.049,0.048,,,
CLASP2 (UniProt O75122),-0.044,-0.017,0.075,0.069,,0.001,-0.225,0,0.023,,-0.098,,,-0.048,,0.044,-0.028,-0.114,0.12,-0.059
CSNK1D (UniProt P48730),0.124,-0.048,-0.038,-0.112,-0.151,-0.143,0.039,-0.031,0.013,-0.086,-0.001,,,0.494 (active),,0.245,0.179,-0.32,-0.06,0.415 (active)
CLIP1 isoform 2 (UniProt P30622),-0.055,0.026,-0.002,-0.04,-0.025,0.021,-0.082,0.023,0.023,,0.053,-0.067,0.056,0.05,-0.054,0.017,-0.088,,,
CLASP1 isoform 4 (UniProt Q7Z460),,,,,,,,,,,,0.199,0.04,,-0.124,-0.226,,-0.041,-0.262,-0.029
DAZAP1 (UniProt K7EQ02),,,,,,,,,,,,,,,,0.033,,,,
DNM2 isoform 4 (UniProt P50570),0.072,0.133,0.011,-0.027,0.075,0.047,,-0.11,-0.011,,-0.08,0.099,0.107,-0.018,-0.143,-0.07,0.058,,,
DNA2 (UniProt P51530),-0.032,-0.033,0.016,0.029,0.002,0.001,,0.027,0.077,,-0.02,-0.019,-0.054,,-0.06,-0.007,,0.071,-0.163,0.044
